Laboratory results reported in paper PMC4336329 (PLoS ONE, 2015).
About 14,000 (4.5%) of roughly 310,000 compounds showed an effect of 50% or more. The effect is printed as a negative number. Shown is part of a subset that was picked to be rich in strong results.

Target: human ether-à-go-go-related gene (hERG) potassium channel (human, UniProt Q12809)
Assay: primary screen, population patch clamp on CHO cells stably expressing hERG; higher = less effect of the substance
Description: Briefly, Chinese hamster ovary (CHO) cells stably expressing the hERG channel were dislodged from tissue culture flasks and dispensed into PPC plates. […] During the recording, background leak currents were estimated by a 100 ms step to -80 mV from an initial holding potential of -70 mV and subtracted from the subsequent current measurement. The campaign was conducted in two phases using slight differences in recording protocol. In the first phase, the initial voltage pulse used a 100 ms step to -30 mV from a holding potential of -70 mV, a 2 s conditioning step to +25 mV, and a 2 s test step to -30 mV. During the second phase of the screen, the potential during the conditioning step was raised to +45 mV. In both phases of the campaign, a secondary voltage pulse was applied using the same parameters as the second phase initial pulse. The initial and secondary pulses were applied in the absence of compound, and upon application of 1 μM and 10 μM test concentrations. […]
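Also: peak tail current of the secondary pulse compared with the same well before compound.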

human ether-à-go-go-related gene (hERG) potassium channel, sequence (Q12809 whole entry, looked up): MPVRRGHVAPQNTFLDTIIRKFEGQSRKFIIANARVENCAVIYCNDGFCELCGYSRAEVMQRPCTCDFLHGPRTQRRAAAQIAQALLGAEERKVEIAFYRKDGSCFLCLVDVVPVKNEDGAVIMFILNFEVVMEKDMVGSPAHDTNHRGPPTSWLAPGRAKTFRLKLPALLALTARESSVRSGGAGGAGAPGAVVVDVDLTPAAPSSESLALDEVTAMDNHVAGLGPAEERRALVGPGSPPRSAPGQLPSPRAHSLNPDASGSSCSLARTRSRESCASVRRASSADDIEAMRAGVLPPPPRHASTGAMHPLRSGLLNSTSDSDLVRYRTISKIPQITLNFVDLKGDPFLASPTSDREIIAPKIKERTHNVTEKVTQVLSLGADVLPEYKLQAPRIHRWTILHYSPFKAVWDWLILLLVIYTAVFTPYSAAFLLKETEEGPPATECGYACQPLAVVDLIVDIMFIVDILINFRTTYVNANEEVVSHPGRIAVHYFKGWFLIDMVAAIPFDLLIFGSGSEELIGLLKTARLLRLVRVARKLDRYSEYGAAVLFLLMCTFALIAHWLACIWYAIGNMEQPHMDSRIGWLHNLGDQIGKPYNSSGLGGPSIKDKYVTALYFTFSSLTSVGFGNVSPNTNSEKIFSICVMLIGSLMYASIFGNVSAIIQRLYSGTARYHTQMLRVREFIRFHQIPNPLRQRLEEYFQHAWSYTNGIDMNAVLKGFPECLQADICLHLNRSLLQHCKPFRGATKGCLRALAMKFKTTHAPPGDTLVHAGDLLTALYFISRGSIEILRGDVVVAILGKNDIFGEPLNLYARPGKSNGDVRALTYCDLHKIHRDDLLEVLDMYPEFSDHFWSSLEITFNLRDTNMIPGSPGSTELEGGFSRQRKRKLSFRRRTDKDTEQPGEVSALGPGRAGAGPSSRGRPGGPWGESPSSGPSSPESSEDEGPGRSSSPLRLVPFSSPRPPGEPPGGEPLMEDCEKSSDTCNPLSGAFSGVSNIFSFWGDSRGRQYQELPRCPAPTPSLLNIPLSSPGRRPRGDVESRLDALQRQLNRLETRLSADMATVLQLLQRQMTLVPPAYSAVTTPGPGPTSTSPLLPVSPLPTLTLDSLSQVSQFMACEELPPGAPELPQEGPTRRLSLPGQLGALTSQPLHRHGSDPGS

Going from `O=C(COC(=O)c1cnccn1)c1cccc([N+](=O)[O-])c1` to `CCCN1C2CCCC1CC(NC(=O)c1cccc([N+](=O)[O-])c1)C2` (centres unmarked), the “hERG current change (%, negative = inhibition) at 10uM” value falls from 14.4% to -36.8%.

Going from `O=C(Nc1ccccc1Cl)c1sccc1-c1ccccc1` to `O=C(NC1CC2CCCC(C1)N2Cc1ccccc1)c1ccc([N+](=O)[O-])cc1` (centres unmarked), the “hERG current change (%, negative = inhibition) at 10uM” value falls from -2.39% to -81%.

Going from `COc1ccc(/C=N/NC(=O)C(=O)Nc2ccccn2)cc1OC` to `COc1ccc(C2=NS(=O)(=O)N(C)C(C(=O)NCc3ccccn3)=C2)cc1OC`, the “hERG current change (%, negative = inhibition) at 10uM” value rises from -27.2% to -4.15%.

First: CC1=CC(C)(C)Nc2ccc(OC(=O)c3ccco3)cc21
Second: CCOc1ccccc1Oc1c(C)oc2cc(OC(=O)N3CCOCC3)ccc2c1=O
The “hERG current change (%, negative = inhibition) at 10uM” value of the first is lower: -0.0756% for the first, 4.41% for the second.

Compared with `CC1CN(C(=O)CN2C(=O)c3ccccc3C2=O)CC(C)O1` (centres unmarked), `O=C(NCCc1ccccc1F)C1CCC(=O)N(CCCN2CCCC2=O)C1` (centres unmarked) is lower in “hERG current change (%, negative = inhibition) at 10uM” value: 6.42% for the first, -7.84% for the second.

Compared with `CCCCCCN1CC(=O)N2Cc3[nH]c4ccccc4c3C[C@H]2C1=O`, `O=C(CCCSc1nc2ccccc2[nH]1)Nc1nnc(C2CC2)s1` is higher in “hERG current change (%, negative = inhibition) at 10uM” value: -9.11% for the first, -1.62% for the second.

First: CCn1c(SCC(N)=O)nc2sc3c(c2c1=O)CCCC3
Second: Cc1ccc(NC(=O)c2ccc(N3CCCC3=O)cc2)cc1S(=O)(=O)N1CCCCC1
The “hERG current change (%, negative = inhibition) at 10uM” value of the first is higher: 1.24% for the first, -3.33% for the second.

Compared with `COCC1CCCCC1OS(N)(=O)=O` (centres unmarked), `COCCNC(=S)NC1CC2CCCC(C1)N2Cc1cccs1` (centres unmarked) is lower in “hERG current change (%, negative = inhibition) at 10uM” value: 5.38% for the first, -26.7% for the second.

Going from `Cn1cccc1-c1nc2ccccc2n1C` to `Cn1cc(Cl)c(-c2nc3ccccc3[nH]2)n1`, the “hERG current change (%, negative = inhibition) at 10uM” value falls from -1.23% to -1.45%.

Compared with `COc1ccc(C(=O)NC2CC3CCCC(C2)N3CC(C)C)cc1` (centres unmarked), `CC(C)CN1C2CCCC1CC(NC(=O)c1ccc([N+](=O)[O-])cc1)C2` (centres unmarked) is lower in “hERG current change (%, negative = inhibition) at 10uM” value: -34.7% for the first, -78.3% for the second.

First: CN1C2CCC1CC(NC(=O)c1ccc([N+](=O)[O-])cc1)C2 (centres unmarked)
Second: O=C(NC1CC2CCCC(C1)N2Cc1cccs1)c1ccc([N+](=O)[O-])cc1 (centres unmarked)
The “hERG current change (%, negative = inhibition) at 10uM” value of the first is higher: 3.81% for the first, -84.3% for the second.

First: O=C(NC1CC2CCCC(C1)N2Cc1cccs1)N1CCOCC1 (centres unmarked)
Second: CSCCC(NC(=O)c1ccccc1Cl)C(=O)N1CCCCCCC1 (centres unmarked)
The “hERG current change (%, negative = inhibition) at 10uM” value of the first is higher: -6.2% for the first, -6.4% for the second.

First: Cc1ccc(S(=O)(=O)N2CCN(C(=O)CCOc3cc(C)ccc3C)CC2)cc1
Second: CC(=O)Nc1ccc(N2C(=O)C3C4CC(=O)C(c5ccccc54)C3C2=O)cc1 (centres unmarked)
The “hERG current change (%, negative = inhibition) at 10uM” value of the first is lower: -32.8% for the first, 7.32% for the second.
